# Screening data deposited in PubChem by several laboratories.
# BJeLR viability: kills HRASV12-expressing BJeLR cells. actives 0.17% (n = 300,000). BJeLR (HRASV12) viability, CellTiter-Glo ATP luminescence, 48 h. AID 1554. inhibition, % (no concentration beside the values); in the data active = inhibition above about 50%
# PrP 5UTR inh: suppresses PrP 5' UTR mRNA reporter expression. cell-based PrP 5' UTR mRNA reporter, plate reader. actives 0.35% (n = 340,000). AID 488862. inhibition, % (test concentration not listed); in the data active = inhibition above about 52%; also: 0 = median of the neutral control wells
# PriA SSB inh: K. pneumoniae PriA-SSBct interaction inhibition; actives 0.6% (n = 430,000); AlphaScreen SSBct-PriA binding, biotinylated peptide; inhibition, % at 33 µM; AID 1272365; in the data active = inhibition mostly above about 37%, no sharp cut-off; inactive = mostly below about 20%;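 also: plate controls were negative control peptide for no effect and reference peptide for full effect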
# PrPC TRFRET: reduces human prion protein on the cell surface | AID 720596 | actives 0.43% (n = 370,000) | inhibition, % at 13.8 µM | P04156 | cell surface PrPC, TR-FRET read-out; in the data active = inhibition above about 24%; also: 0% = median of the test wells and 100% = reference compound wells
# PfHsp40 yeast: compounds rescuing yeast from Plasmodium falciparum HSP40 toxicity. S. cerevisiae expressing PfHsp40, growth rescue, ATP luminescence. AID 504582. growth rescue, % at 12.5 µM. actives 0.68% (n = 340,000); in the data active = growth rescue above about 28%, passing the limit was not always enough;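 also: yeast W303a lacking pdr1 and pdr3 grown in galactose medium; growth measured after three days at 30 °C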
# Y pestis TopoI: blocks Yersinia pestis topoisomerase I activity. activity, % at 10 µM. actives 0.064% (n = 360,000). Y. pestis Topo-I cleavage product accumulation, plate reader; in the data active = activity above about 50%, passing the limit was not always enough
# PrPC confirm: confirmation of inhibitors of cell surface human prion protein; AID 743200; inhibition, % at 13.8 µM; cell surface PrPC level, TR-FRET; actives 65% (n = 1,500); shares compounds with PrPC TRFRET; in the data active = inhibition above about 25%
# LD9 cytotox: LD9 cell cytotoxicity, PrPc inhibitor counter-screen | AID 743201 | shares compounds with PrPC TRFRET | LD9 cells cytotoxicity, luminescence viability | actives 29% (n = 1,500) | inhibition, % at 13.8 µM; in the data active = inhibition above about 9.5%
# Active calls of the source: *; / = not tested or not shown; ! = not confirmed by another sample. Rows were chosen to be rich in hits. Some 1.7% of all compounds tested hit in one or more screens of this group.
SMILES,BJeLR viability,PrP 5UTR inh,PriA SSB inh,PrPC TRFRET,PfHsp40 yeast,Y pestis TopoI,PrPC confirm,LD9 cytotox
COc1cc(CN(C)C(=O)C2CCN(S(=O)(=O)c3cccs3)CC2)ccc1OC(F)F,/,5,-2,7,0,25,/,/
CC1CN(S(=O)(=O)c2ccc(C(=O)Nc3ccccc3SCCC#N)cc2)CC(C)O1 (stereo not given),/,/,5,/,/,/,/,/
COC(=O)[C@]12C[C@H](CC(=O)N3CCCCC3)C(=O)N(CCC3=CCCCC3)C1=C[C@H](C(C)C)O[C@@H]2C1CC1,/,/,/,29*,/,/,32*,-2
COc1ccc(C(=O)C=C(C)Nc2ccc3c(c2)OCO3)cc1,/,/,8,/,/,/,/,/
COc1ccc(CNC(=O)c2cccc3c(-c4cccc(C(N)=O)c4)coc23)cc1OC,/,/,/,37*,/,30,25*,28*
CC(Oc1ccccc1)C(=O)N1CCC(c2nnc(C(C)C)o2)CC1 (stereo not given),/,/,-13,/,/,/,/,/
Cc1cc(NC(=O)CSc2nc(-c3ccccc3)c(C#N)c(=O)[nH]2)no1,5,-4,-10,41*,-1,-12,56*,-5
Cc1cc(C)c2c(n1)CCCN2,/,/,0,/,/,/,/,/
Fc1ccc(-n2nnnc2-c2cnc(-c3cccs3)nc2C(F)(F)F)cc1,6,-7,-14,53*,-2,-4,48*,40*
Cc1ccccc1OCC(=O)Nc1ccc(Cc2ccncc2)cc1,5,-19,0,25*,1,25,9,-2
CCOc1cc(S(=O)(=O)n2cc(-c3ccc(F)cc3)c(N)n2)cc(OCC)c1OCC,10,-11,1,29*,-1,6,19,4
Cc1cc(C(=O)CSc2nncs2)c(C)n1-c1c(C)n(C)n(-c2ccccc2)c1=O,-1,-19,-1,-7,-2,5,/,/
O=C(C(c1ccccc1)n1cccc1)N1CCN(c2ccccc2F)CC1 (stereo not given),/,/,11,/,/,/,/,/
C#CCn1c(=NC(=O)c2ccc(Br)s2)sc2cccc(OC)c21,-3,-68,-9,30*,0,-2,81*,3
NC(=O)C1CCN(C(=O)c2cc(-c3ccccc3Cl)nc3ccccc23)CC1,/,-19,1,43*,-1,0,43*,-5
Cc1nnc(NN=Cc2ccccc2O)n1N,/,/,4,/,/,/,/,/
Cc1cccc(N=NC(=CO)C(=O)c2cccs2)c1,/,/,40,/,/,/,/,/
O=C(CSc1ccc(-c2ccccn2)nn1)Nc1ccc(F)cc1F,1,-12,11,-4,1,7,/,/
COc1ccccc1-c1nnc(Nc2nc3c(OC)cccc3s2)o1,36,37,0,42*,0,3,69*,40*
Brc1cc2[nH]cnc2c2ccccc12,14,-12,-7,61*,1,-4,79*,-8
N#CC(C#N)=C1NC(N)=C(C#N)C(c2ccccc2)=C1C#N,-4,-20,/,74*,2,2,103*,-10
Cc1ccc(NC(=O)c2cc(S(=O)(=O)N(C)C)ccc2N2CCCC2)cc1F,-1,-15,-1,63*,0,10,54*,-6
O=C(Nc1nc(-c2ccccn2)cs1)c1ccc(Cl)s1,-4,15,32,15,-1,0,/,/
CC(C)N1CCc2c(sc(NC(=O)c3ccc(S(=O)(=O)N4CCCCC4C)cc3)c2C(N)=O)C1 (stereo not given),14,-2,0,43*,0,11,-3,7
O=C(Nc1nnc(C2=COCCO2)o1)c1cccc(C(F)(F)F)c1,16,-10,-1,1,1,4,/,/
SMILES,BJeLR viability,PrP 5UTR inh,PriA SSB inh,PrPC TRFRET,PfHsp40 yeast,Y pestis TopoI,PrPC confirm,LD9 cytotox
CCN(CC)c1ccc(/C=c2\sc3nc4ccccc4n3c2=O)c(O)c1,5,-16,/,1,0,6,/,/
Cc1sc2ncnc(Sc3ccccc3C(=O)O)c2c1C,-10,-18,-4,94*,0,-5,121*,-1
CCOC(=O)NC(=O)CSc1ccccn1,7,-20,-8,2,-1,9,/,/
O=C(COC(=O)CSc1cccc2cccc(Cl)c12)Nc1ncc(C(F)(F)F)cc1Cl,-1,-16,-1,31*,0,18,39*,1
CCCCNc1c(-c2ccc(OC)c(SC3CCCCC3)c2)nc2ccc(C)cn12,/,-12,-3,38*!,0,-14,50*,53*
Brc1ccc(-c2nn3c(-c4ccco4)nnc3s2)o1,2,-8,-14,62*,-1,3,76*,-3
CCc1nc(SCC(=O)NNC(=O)c2ccc(OC)cc2)c2ccccc2n1,7,-23,-6,109*,-2,12,116*,-10
CCC(C)(C)c1ccc(Oc2cccc(C(=O)O)c2)cc1,-3,-42,-9,-10,0,11,/,/
COc1ccc(NCc2nc3ccccc3n2CCOc2ccccc2)cc1,-2,-25,15,14,1,-9,/,/
Oc1c(Cl)cc(Cl)cc1C=Nc1ccc(N2CCOCC2)cc1,-13,-12,-6,-8,0,2,/,/
CC(C)c1ccc(N2C(=O)C3N=NN(Cc4nc(-c5ccc6c(c5)OCO6)no4)C3C2=O)cc1 (stereo not given),/,/,-4,/,/,/,/,/
O=C(NNc1ccc(-c2csnn2)cc1)c1cc(Cl)cc(Cl)c1,-7,/,5,27*,/,-4,32*,-2
O=c1cc(CNc2cc(C(F)(F)F)cc(C(F)(F)F)c2)nc2sccn12,-7,-21,-22,29*,2,-2,20,-7
C/C(=N\Nc1nc2ccccc2[nH]1)c1ccccn1,74*,26,/,26*,0,-17,48*,69*
O=C(COC(=O)c1ccc([N+](=O)[O-])o1)Nc1ccc2c(c1)OC(F)(F)O2,/,/,/,-29,/,-8,/,/
O=C(CCSc1ccc(Cl)cc1)N1CCN(c2ccc(O)cc2)CC1,-17,-14,24,38*,17,31,28*,1
Cc1ccc(C)c(SCC(=O)OCC(=O)Nc2ncc(C(F)(F)F)cc2Cl)c1,-1,-22,-14,3,0,-4,/,/
COc1cc(OC)cc(-c2cc3ccccc3c(=O)o2)c1,/,-45,-5,-4,1,5,/,/
O=C(NN=Cc1ccc(O)cc1)c1cc(-c2ccc(Cl)cc2)n[nH]1,/,/,/,26*,/,/,32*,4
O=S(=O)(Cc1ccc(Cl)cc1)c1ccc(N2CCN(c3ccccc3F)CC2)nn1,/,/,-13,/,/,/,/,/
O=C(c1c(F)cccc1Cl)N1CCN(c2ccc(-n3cncn3)nn2)CC1,/,/,-9,/,/,/,/,/
COc1ccccc1N1CCN(C(=O)c2cc(=O)c(OC)co2)CC1,/,/,-3,/,/,/,/,/
Cc1ccc(NC(=O)Cn2c(N)nc(C)c(C)c2=O)c(C)c1,/,/,-13,/,/,/,/,/
